# Experimental data: PMC7862700, “An all-to-all approach to the identification of sequence-specific readers for epigenetic DNA modifications on cytosine”
# Key:
# Test in all cases: DAPPL (digital affinity profiling via proximity ligation, sequencing); 10 mM Tris-HCl pH 7.5, 50 mM NaCl, 1 mM DTT, 4% glycerol, room temperature, 30 min; GST-TFs on glutathione beads, 16-mer random dsDNA library, 0.1% formaldehyde crosslink after washing; high values mean tight binding
# FEV = target: T1, FEV (Homo sapiens, UniProt Q99581 1-238); details: protein: recombinant; tags: N-terminal GST; dsDNA, one strand shown
# T1 sequence: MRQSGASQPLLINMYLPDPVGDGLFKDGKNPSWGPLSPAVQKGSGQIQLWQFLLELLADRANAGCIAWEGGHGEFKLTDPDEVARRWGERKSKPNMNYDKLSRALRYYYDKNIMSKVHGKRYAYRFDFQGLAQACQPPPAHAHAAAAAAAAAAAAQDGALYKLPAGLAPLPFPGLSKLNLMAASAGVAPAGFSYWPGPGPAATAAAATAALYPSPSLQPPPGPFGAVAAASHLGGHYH
# How it was run: (§1)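 Human transcription factors fused to GST were expressed in yeast, captured on glutathione beads, given DNA barcodes and pooled with a GST-only negative control. Pools were incubated with 200 nmole of a 16-mer random double-stranded DNA library in Tris/NaCl/DTT/glycerol buffer at room temperature for 30 min. They were then washed, crosslinked with 0.1% formaldehyde, proximity-ligated (BsaI/T4 ligase, 1 h, 37 °C), PCR-amplified and sequenced on an Illumina NextSeq500. Binding signal is each 6-mer's read frequency for a factor divided by its frequency for the GST control.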
# ETV5 = ETV5 (Homo sapiens, UniProt P41161 1-510); details: protein: recombinant; tags: N-terminal GST; dsDNA, one strand shown
# ETV5, sequence (P41161 whole entry): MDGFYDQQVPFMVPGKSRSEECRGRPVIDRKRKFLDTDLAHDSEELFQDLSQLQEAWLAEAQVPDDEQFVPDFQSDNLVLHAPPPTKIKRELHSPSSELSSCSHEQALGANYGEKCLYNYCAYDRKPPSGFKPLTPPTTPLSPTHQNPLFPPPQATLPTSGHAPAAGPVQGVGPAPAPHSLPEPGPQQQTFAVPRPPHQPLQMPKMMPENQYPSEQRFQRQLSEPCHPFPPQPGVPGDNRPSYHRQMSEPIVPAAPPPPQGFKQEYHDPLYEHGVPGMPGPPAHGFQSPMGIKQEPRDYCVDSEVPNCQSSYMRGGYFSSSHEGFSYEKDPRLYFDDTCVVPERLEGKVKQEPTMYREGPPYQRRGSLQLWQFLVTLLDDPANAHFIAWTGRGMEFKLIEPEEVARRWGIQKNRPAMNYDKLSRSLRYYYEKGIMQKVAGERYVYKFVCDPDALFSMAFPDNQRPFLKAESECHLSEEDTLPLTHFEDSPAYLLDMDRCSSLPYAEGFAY
# How it was run: as §1
# HSF1 = HSF1 (Homo sapiens, UniProt Q00613 1-529); details: protein: recombinant; tags: N-terminal GST; chain copies: 3; dsDNA, one strand shown
# HSF1, sequence (Q00613 whole entry): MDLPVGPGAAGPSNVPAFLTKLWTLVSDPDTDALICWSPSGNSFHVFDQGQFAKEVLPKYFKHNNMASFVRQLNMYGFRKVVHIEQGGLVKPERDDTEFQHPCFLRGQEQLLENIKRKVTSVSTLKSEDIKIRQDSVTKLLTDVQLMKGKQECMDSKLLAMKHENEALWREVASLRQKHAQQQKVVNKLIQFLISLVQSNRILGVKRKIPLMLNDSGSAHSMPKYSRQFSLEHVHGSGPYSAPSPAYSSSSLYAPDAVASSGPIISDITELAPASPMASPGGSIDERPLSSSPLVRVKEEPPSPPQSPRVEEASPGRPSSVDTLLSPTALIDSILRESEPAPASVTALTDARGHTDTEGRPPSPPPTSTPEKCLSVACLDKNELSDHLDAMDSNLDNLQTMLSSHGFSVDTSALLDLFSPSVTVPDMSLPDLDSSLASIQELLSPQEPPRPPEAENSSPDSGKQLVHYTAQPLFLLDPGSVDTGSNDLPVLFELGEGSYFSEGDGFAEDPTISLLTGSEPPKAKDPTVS
# How it was run: as §1
# SPIC = target: T2, SPIC (Homo sapiens, UniProt Q8N5J4 1-248); details: protein: recombinant; tags: N-terminal GST; dsDNA, one strand shown
# T2 sequence: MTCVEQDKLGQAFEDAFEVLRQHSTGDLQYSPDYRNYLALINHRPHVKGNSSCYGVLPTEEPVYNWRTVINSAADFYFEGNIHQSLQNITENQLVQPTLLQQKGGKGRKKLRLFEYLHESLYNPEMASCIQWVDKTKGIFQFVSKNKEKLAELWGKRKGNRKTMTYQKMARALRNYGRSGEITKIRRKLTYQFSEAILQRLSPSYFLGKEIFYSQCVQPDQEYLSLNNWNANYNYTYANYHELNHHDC
# How it was run: as §1
# ELF4 = ELF4 (Homo sapiens, UniProt Q99607 1-663); details: protein: recombinant; tags: N-terminal GST; dsDNA, one strand shown
# ELF4, sequence (Q99607 whole entry): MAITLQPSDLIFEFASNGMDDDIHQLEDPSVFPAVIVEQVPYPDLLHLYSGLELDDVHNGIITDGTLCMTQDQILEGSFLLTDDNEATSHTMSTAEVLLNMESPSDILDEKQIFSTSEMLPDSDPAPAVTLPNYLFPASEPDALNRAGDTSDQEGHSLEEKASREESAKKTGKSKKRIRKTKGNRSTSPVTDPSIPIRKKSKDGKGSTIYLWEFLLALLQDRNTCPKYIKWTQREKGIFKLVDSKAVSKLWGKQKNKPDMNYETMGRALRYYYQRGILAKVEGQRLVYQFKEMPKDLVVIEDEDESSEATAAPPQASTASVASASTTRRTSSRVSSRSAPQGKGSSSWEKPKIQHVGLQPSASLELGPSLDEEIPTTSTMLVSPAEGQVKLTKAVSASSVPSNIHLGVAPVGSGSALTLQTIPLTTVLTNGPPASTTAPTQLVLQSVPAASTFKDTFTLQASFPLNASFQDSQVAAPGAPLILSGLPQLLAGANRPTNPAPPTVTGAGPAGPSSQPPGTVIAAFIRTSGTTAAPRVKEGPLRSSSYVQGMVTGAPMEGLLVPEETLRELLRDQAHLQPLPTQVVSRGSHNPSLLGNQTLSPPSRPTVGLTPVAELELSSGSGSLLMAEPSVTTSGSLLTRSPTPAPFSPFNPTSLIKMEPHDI
# How it was run: as §1
# ELK4 = target: T3, ELK4 (Homo sapiens, UniProt P28324-2 1-405); details: protein: recombinant; tags: N-terminal GST; dsDNA, one strand shown
# T3 sequence: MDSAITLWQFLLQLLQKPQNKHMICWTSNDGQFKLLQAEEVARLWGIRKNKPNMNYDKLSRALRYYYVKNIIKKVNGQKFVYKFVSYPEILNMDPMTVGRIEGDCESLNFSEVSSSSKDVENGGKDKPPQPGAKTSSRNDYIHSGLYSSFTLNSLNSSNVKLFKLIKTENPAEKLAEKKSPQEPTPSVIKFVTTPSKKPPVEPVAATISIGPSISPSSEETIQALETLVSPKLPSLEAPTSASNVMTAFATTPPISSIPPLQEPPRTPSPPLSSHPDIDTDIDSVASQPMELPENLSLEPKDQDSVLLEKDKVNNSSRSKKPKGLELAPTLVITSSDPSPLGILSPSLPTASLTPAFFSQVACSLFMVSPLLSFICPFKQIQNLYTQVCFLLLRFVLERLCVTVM
# How it was run: as §1
# ETV2 = target: T4, ETV2 (Homo sapiens, UniProt O00321 1-342); details: protein: recombinant; tags: N-terminal GST; dsDNA, one strand shown
# T4 sequence: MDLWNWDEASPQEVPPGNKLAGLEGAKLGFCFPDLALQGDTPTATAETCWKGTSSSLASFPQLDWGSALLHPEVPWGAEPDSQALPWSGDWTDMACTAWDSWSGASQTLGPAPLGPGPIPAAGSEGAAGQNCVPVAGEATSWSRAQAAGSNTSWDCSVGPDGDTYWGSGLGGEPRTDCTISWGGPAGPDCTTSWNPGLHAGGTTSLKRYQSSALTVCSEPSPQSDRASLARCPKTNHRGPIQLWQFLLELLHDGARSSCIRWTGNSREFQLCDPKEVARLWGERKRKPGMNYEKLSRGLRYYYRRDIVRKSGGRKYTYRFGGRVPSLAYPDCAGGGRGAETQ
# How it was run: as §1
# ELF3 = target: T5, ELF3 (Homo sapiens, UniProt P78545 1-371); details: protein: recombinant; tags: N-terminal GST; dsDNA, one strand shown
# T5 sequence: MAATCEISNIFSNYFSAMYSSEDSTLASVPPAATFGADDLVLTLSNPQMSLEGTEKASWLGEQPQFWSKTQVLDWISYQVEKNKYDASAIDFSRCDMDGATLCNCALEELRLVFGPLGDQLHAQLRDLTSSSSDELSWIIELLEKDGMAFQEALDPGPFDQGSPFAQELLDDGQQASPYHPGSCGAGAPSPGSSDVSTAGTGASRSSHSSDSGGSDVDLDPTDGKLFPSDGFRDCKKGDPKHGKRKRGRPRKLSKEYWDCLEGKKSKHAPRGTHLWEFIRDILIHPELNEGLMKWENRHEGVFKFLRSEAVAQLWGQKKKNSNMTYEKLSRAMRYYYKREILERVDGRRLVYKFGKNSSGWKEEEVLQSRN
# How it was run: as §1
# CRX = CRX (Homo sapiens, UniProt O43186 1-299); details: protein: recombinant; tags: N-terminal GST; dsDNA, one strand shown
# CRX, sequence (O43186 whole entry): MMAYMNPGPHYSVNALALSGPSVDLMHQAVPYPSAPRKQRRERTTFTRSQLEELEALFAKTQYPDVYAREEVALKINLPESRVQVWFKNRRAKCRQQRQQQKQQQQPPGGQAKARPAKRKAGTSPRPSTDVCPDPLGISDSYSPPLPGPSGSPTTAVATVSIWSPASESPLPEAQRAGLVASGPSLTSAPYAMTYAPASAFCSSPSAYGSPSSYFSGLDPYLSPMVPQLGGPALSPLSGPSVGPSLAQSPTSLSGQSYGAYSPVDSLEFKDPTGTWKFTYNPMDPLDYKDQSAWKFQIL
# How it was run: as §1
# ETV1 = ETV1 (Homo sapiens, UniProt P50549 1-477); details: protein: recombinant; tags: N-terminal GST; dsDNA, one strand shown
# ETV1, sequence (P50549 whole entry): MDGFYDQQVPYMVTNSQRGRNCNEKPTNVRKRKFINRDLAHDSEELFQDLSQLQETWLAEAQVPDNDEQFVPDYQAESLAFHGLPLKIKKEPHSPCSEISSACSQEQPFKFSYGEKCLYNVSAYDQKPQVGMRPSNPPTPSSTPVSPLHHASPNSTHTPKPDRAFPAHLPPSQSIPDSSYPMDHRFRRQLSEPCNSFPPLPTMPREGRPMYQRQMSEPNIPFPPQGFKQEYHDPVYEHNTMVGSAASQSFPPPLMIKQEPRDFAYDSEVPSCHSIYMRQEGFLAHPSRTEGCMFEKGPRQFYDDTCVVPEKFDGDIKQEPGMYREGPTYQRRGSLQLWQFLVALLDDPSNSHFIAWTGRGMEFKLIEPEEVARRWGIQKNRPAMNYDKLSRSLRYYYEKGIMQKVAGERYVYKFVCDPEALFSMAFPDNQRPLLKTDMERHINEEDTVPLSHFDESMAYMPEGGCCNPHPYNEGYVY
# How it was run: as §1
# ERF = target: T6, ERF (Homo sapiens, UniProt P50548 1-548); details: protein: recombinant; tags: N-terminal GST; dsDNA, one strand shown
# T6 sequence: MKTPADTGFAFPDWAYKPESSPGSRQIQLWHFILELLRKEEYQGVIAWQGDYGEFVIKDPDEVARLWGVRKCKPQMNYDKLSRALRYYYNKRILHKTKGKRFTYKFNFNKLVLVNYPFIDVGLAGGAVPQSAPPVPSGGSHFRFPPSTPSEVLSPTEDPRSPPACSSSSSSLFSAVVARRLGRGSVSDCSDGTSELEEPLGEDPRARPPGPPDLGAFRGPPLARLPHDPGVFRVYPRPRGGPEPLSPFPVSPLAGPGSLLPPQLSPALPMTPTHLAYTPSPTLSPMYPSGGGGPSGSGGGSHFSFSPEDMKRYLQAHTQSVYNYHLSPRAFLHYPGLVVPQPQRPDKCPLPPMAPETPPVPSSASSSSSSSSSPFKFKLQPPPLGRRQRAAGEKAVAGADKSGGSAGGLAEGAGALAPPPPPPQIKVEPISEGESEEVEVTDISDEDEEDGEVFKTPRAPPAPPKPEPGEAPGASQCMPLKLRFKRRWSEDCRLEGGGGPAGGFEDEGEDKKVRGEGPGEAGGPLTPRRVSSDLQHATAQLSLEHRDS
# How it was run: as §1
# ETV3L = target: T7, ETV3L (Homo sapiens, UniProt Q6ZN32 1-361); details: protein: recombinant; tags: N-terminal GST; dsDNA, one strand shown
# T7 sequence: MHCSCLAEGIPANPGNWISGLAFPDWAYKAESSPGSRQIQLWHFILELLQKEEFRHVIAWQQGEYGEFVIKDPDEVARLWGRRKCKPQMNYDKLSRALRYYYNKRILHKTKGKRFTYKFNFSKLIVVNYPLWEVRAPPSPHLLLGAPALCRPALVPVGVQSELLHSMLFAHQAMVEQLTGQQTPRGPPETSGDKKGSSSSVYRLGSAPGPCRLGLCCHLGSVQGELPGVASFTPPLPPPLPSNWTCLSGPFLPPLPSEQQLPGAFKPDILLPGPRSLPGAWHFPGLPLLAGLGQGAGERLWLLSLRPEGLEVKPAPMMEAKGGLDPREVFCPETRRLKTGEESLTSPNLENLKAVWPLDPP
# How it was run: as §1
# ETS2 = target: T8, ETS2 (Homo sapiens, UniProt P15036 1-469); details: protein: recombinant; tags: N-terminal GST; dsDNA, one strand shown
# T8 sequence: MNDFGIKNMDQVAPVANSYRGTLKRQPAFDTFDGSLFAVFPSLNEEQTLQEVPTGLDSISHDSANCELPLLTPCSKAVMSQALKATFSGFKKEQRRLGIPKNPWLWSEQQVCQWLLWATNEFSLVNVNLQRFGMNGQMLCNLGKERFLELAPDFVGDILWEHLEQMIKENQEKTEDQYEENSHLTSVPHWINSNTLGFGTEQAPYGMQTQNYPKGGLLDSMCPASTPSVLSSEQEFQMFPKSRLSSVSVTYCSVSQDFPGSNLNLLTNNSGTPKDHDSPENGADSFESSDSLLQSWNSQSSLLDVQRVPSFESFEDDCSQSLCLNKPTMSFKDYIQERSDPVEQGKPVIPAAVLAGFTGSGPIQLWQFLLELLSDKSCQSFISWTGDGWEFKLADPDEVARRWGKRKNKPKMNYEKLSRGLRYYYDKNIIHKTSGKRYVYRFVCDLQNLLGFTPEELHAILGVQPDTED
# How it was run: as §1
# SPDEF = target: T9, SPDEF (Homo sapiens, UniProt O95238 1-335); details: protein: recombinant; tags: N-terminal GST; dsDNA, one strand shown
# T9 sequence: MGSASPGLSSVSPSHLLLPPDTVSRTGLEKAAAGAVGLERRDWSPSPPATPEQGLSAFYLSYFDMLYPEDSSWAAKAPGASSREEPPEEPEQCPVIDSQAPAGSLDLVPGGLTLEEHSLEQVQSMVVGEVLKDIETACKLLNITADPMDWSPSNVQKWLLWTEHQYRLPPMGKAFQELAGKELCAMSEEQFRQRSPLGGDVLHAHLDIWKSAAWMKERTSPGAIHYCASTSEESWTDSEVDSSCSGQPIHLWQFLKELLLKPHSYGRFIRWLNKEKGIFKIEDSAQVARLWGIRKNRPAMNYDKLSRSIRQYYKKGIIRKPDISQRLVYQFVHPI
# How it was run: as §1
# ETV7 = target: T10, ETV7 (Homo sapiens, UniProt Q9Y603 1-341); details: protein: recombinant; tags: N-terminal GST; dsDNA, one strand shown
# T10 sequence: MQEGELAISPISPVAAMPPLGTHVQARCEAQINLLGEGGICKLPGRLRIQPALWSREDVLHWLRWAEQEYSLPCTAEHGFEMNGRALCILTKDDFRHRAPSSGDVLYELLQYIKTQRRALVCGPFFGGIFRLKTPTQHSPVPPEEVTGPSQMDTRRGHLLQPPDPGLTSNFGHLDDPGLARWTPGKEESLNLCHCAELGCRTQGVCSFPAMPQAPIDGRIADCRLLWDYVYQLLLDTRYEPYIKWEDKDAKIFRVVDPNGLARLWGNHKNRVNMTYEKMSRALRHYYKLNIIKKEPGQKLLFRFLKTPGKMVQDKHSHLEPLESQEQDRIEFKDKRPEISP
# How it was run: as §1
# ELF5 = target: T11, ELF5 (Homo sapiens, UniProt Q9UKW6-2 1-255); details: protein: recombinant; tags: N-terminal GST; dsDNA, one strand shown
# T11 sequence: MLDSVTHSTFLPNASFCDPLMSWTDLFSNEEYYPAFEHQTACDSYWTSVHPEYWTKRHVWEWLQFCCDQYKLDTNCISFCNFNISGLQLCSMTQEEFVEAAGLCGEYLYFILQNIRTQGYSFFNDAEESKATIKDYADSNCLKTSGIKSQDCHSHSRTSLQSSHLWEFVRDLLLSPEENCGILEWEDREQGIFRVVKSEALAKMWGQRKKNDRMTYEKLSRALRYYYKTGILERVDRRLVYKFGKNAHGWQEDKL
# How it was run: as §1
# ETV3 = target: T12, ETV3 (Homo sapiens, UniProt P41162-2 1-143); details: protein: recombinant; tags: N-terminal GST; dsDNA, one strand shown
# T12 sequence: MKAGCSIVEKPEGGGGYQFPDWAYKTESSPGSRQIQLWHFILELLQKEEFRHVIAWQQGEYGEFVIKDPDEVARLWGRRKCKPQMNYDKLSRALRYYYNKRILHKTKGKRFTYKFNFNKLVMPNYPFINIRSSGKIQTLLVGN
# How it was run: as §1
# ETV6 = ETV6 (Homo sapiens, UniProt P41212 1-452); details: protein: recombinant; tags: N-terminal GST; dsDNA, one strand shown
# ETV6, sequence (P41212 whole entry): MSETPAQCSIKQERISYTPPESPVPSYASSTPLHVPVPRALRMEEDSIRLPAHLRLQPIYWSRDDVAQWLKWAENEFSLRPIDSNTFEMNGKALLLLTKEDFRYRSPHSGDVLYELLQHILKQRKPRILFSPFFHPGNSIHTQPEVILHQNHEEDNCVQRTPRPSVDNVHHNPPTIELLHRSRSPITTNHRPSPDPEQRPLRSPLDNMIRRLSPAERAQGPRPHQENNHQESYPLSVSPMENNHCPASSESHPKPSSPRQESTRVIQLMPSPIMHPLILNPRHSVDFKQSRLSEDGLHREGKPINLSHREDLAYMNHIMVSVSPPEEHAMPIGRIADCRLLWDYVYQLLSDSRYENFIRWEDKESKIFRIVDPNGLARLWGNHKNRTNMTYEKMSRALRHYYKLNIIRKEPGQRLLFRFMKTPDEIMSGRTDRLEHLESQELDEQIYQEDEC
# How it was run: as §1
sequence,measurement,setting,value
TCCTTT,binding signal,FEV,"1.69 fold enrichment (6-mer frequency, TF over GST control)"
same,binding signal,ETV5,"1.69 fold enrichment (6-mer frequency, TF over GST control)"
same,binding signal,HSF1,"1.57 fold enrichment (6-mer frequency, TF over GST control)"
same,binding signal,SPIC,"1.76 fold enrichment (6-mer frequency, TF over GST control)"
same,binding signal,ELF4,"1.77 fold enrichment (6-mer frequency, TF over GST control)"
same,binding signal,ELK4,"1.62 fold enrichment (6-mer frequency, TF over GST control)"
same,binding signal,ETV2,"1.47 fold enrichment (6-mer frequency, TF over GST control)"
same,binding signal,ELF3,"1.78 fold enrichment (6-mer frequency, TF over GST control)"
same,binding signal,CRX,"1.67 fold enrichment (6-mer frequency, TF over GST control)"
same,binding signal,ETV1,"1.68 fold enrichment (6-mer frequency, TF over GST control)"
same,binding signal,ERF,"1.62 fold enrichment (6-mer frequency, TF over GST control)"
same,binding signal,ETV3L,"1.85 fold enrichment (6-mer frequency, TF over GST control)"
same,binding signal,ETS2,"1.67 fold enrichment (6-mer frequency, TF over GST control)"
same,binding signal,SPDEF,"1.76 fold enrichment (6-mer frequency, TF over GST control)"
same,binding signal,ETV7,"1.59 fold enrichment (6-mer frequency, TF over GST control)"
same,binding signal,ELF5,"2 fold enrichment (6-mer frequency, TF over GST control)"
same,binding signal,ETV3,"1.78 fold enrichment (6-mer frequency, TF over GST control)"
same,binding signal,ETV6,"1.76 fold enrichment (6-mer frequency, TF over GST control)"
